Screens: PubChem, several laboratories
PKD1 kinase inh – PKD1 (human) kinase inhibition | Q15139 | PKD1 kinase fluorescence polarization assay | inhibition, % (no concentration beside the values) | actives 0.056% (n = 200,000) | AID 797; in the data active = inhibition above about 50%
PERK inh – blocks human PERK kinase | Q9NZJ5 | CHO PERK-DD fusion, SEAP luminescence translation reporter | inhibition, % at 5.6 µM | actives 0.17% (n = 220,000);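 active = inhibition above the mean inhibition of all tested compounds plus 3 SD, set separately per screening campaign, cut at about 2.9% in these data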;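 also: PERK kinase domain activated by AP20187 dimerizer at 100 nM; 0% = DMSO with dimerizer and 100% = rapamycin at 8.4 µM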
Target sequence (Q9NZJ5 whole entry, looked up, the tested form may be a part): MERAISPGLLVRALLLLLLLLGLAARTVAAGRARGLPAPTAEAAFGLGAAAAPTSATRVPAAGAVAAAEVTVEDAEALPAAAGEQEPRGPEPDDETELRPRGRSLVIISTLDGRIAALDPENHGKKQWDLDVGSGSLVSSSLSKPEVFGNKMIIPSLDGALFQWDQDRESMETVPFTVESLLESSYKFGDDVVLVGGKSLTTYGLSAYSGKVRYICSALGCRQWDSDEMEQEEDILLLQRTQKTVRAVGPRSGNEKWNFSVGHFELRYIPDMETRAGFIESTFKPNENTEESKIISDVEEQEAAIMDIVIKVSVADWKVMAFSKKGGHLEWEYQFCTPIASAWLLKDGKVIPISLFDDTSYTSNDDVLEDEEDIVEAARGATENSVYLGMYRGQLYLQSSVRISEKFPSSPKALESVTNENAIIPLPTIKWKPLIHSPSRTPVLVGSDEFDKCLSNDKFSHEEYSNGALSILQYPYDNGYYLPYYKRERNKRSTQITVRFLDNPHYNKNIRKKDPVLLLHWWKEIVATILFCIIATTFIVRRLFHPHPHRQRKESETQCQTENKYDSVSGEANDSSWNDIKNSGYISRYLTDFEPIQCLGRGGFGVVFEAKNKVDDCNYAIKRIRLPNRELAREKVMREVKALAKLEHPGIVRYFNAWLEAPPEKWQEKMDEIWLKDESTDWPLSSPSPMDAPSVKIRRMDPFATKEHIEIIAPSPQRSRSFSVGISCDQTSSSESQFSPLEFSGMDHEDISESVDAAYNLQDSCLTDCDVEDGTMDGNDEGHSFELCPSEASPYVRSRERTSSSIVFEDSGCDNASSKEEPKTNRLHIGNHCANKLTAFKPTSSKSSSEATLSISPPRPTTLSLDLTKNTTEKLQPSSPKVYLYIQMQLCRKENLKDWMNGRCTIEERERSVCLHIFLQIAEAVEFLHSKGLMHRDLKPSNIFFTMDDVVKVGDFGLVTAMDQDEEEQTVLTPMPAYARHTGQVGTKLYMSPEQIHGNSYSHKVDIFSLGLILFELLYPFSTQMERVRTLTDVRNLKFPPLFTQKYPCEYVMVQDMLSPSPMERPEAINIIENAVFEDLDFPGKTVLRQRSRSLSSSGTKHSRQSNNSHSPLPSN
DTT redox prof – compounds producing H2O2 with reducing agent – biochemical, NIH compound library profiling, artefact control for MLSCN library redox annotation, primary screen; activation, % at 10 µM; actives 0.03% (n = 200,000); DTT-dependent redox cycling H2O2, phenol red/HRP absorbance; 100% = 100 µM peroxide control, 0% = buffer;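 active = activation of at least 50% relative to the plate's high and low controls in the primary single-dose screen; inactive = activation below 50%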;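 also: compound incubated with DTT at 0.8 mM final as the reducing agent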
WT yeast gro inh – growth inhibition of WT yeast, mitochondrial fusion screen; inhibition, % at 10 µM; mitochondrial fusion phenotypic screen, WT strain; actives 2.1% (n = 190,000); in the data active = inhibition above about 58%; tested in S. cerevisiae
TNF necrop inh – inhibitors of TNF-alpha induced necroptosis in Jurkat FADD-/- cells; Jurkat FADD-/- TNF necroptosis rescue, ATP luminescence, 24 h; 0 = TNF only, 100 = no-TNF cells; activation (protection from cell death), % at 10 µM; actives 0.068% (n = 220,000);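 active = activation, meaning protection from cell death, of at least 50% relative to plate controls; inactive = activation below 50%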;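 also: necroptosis triggered by 40 ng/mL TNF-alpha added together with compound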
L929 necroptosis – L929 zVAD cell death inhibition; L929 zVAD necroptosis rescue, ATP luminescence, 24 h; with zVAD 60 µM; actives 0.38% (n = 220,000); viability rescue, % at 10 µM;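 active = activation, scaled between plate controls, above about 75%, limit read from the data; inactive = activation under that limit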;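 also: 0% = zVAD with DMSO and 100% = DMSO alone without zVAD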
The depositor's hits bear a star; x = no result given. In the library only some 2.4% were active in any assay of this set; here they are far more common.

SMILES	PKD1 kinase inh	PERK inh	DTT redox prof	WT yeast gro inh	TNF necrop inh	L929 necroptosis
CCC1CCCCN1c1cc(C)nc2cc(-c3cccc(C)c3)nn12 (stereo not drawn)	-10	0	-1	89*	2	1
O=C(OC(c1ccccc1)c1nccc2ccccc12)c1cccc([N+](=O)[O-])c1 (stereo not drawn)	14	-1	1	67*	-1	0
O=C(O)c1ccc(C=C(c2nc3ccccc3s2)c2nc3ccccc3s2)cc1	-10	1	-1	74*	-2	8
O=C(COC(=O)c1ccc([N+](=O)[O-])s1)Nc1ccccc1	-5	0	2	70*	1	1
CC(C)Cn1c(N)c(C(=O)COC(=O)CC23CC4CC(CC(C4)C2)C3)c(=O)n(C)c1=O	5	-1	0	85*	-17	-2
COc1cccc(NC(=O)[C@H](C)NC(=O)C2CCN(S(=O)(=O)c3ccc(C)cc3)CC2)c1	x	-1	x	x	-1	0
O=C(O)c1ccccc1CSc1nnc2c(n1)[nH]c1ccccc12	x	3.1*	x	x	2	1
CC1(C)Oc2ccc3ccc(=O)oc3c2-c2cnoc21	-8	1	-3	13	1	2
CC(C)c1cc(C(=O)N2CCCC(C(=O)c3ccc4ccccc4c3)C2)on1 (stereo not drawn)	0	2.9*	1	28	2	0
CC(C)(C)c1ccc(NC(=O)COC(=O)c2ccc([N+](=O)[O-])s2)cc1	2	1	1	92*	0	1
CN1N=C(C(C)(C)C)CC1=O	x	3.4*	x	x	1	0
Cc1ccc2[nH]c(=O)c(C(c3nnnn3CC3CCCO3)N3CCCc4ccccc43)cc2c1 (stereo not drawn)	-11	0	1	-7	-2	0
Cc1cccc2sc(NNC(=O)c3cc(-c4cccs4)nc4ccccc34)nc12	-6	0	2	59*	-5	x
O/N=C/c1cc(Br)cc(Br)c1OCc1ccccc1	-3	1	0	60*	-2	1
CCCCc1ccc(NC(=S)NCc2ccccc2OC)cc1	5	1	-4	65*	-13	-1
CCOC(=O)c1[nH]c(C(=O)O)c(CCC(=O)OC)c1C	-7	1	1	-11	0	1
CCN1CCN(Cc2ccc(NC(=O)c3ccc(C)c(NC(=O)c4ccc5n[nH]nc5c4)c3)cc2C(F)(F)F)CC1	x	x	x	x	2	72
Cc1ccccc1NC(=O)CSC1=C(C#N)C(c2ccsc2)CC(=O)N1 (stereo not drawn)	3	0	-1	-15	-1	0
O=C(CSC1=NC2(CCCCCC2)N=C1c1ccccc1)Nc1ccc2c(c1)OCCO2	-9	-1	3	58*	5	6
COc1ccc(Nc2nc(S(=O)(=O)c3ccc(C)cc3)c(Cl)s2)cc1	-3	0	1	57	2	3
Cc1cc(OC(=O)c2cccs2)ccc1C(C)C	4	0	0	33	1	0
Cc1cc(C)c2c(c1)/C(=c1/sc3n(c1=O)CN(c1ccccc1)CN=3)C(=O)N2	x	-1	x	x	3	0
c1ccc2c(c1)sc1nnnn12	-3	1	1	66*	0	0
CC1=NOC(=O)/C1=C\c1ccc(-c2cccc(Cl)c2)o1	1	-1	1	43	-2	0
COc1ccc(NC(=S)N2CCN(C(c3ccccc3)c3ccccc3)CC2)c(OC)c1	4	-1	1	69*	0	3
SMILES	PKD1 kinase inh	PERK inh	DTT redox prof	WT yeast gro inh	TNF necrop inh	L929 necroptosis
COc1cc(/C=N/Nc2nc(=O)[nH]nc2C)ccc1O	x	0	x	x	0	2
Cc1ccc(NC(=O)c2cc(-c3ccccc3)nn2-c2ccccc2)c(Br)c1	-15	0	2	65*	2	1
CCOc1ccc(-c2nnc(NC(=O)c3ccc(OCC(C)C)c(OC)c3)o2)cc1	-9	-1	0	64*	-1	-1
CCOc1ccccc1N1CCN(C(=O)Nc2cccc(Cl)c2)CC1	-10	-1	2	-20	-1	1
CC(C)OC(=O)CSc1nc2c(c(C3CC=CCC3)c1C#N)CCC2 (stereo not drawn)	-7	0	0	8	3	0
FC(F)Sc1ccc(NC(=S)NC(c2ccccc2)c2ccccc2)cc1	-1	0	0	85*	-3	-1
O=S(=O)(Nc1ccc(-n2cccc2)cc1)c1ccc(Cl)cc1Cl	-9	1	2	88*	-1	0
CN1CCN(CC(=O)Nc2c(C#N)cnn2-c2ccccc2)CC1	x	1	x	x	1	1
COc1ccc(C2=NOC(C(=O)NCc3ccco3)C2)cc1 (stereo not drawn)	3	1	0	1	-14	-1
CCN(CC)C(=O)c1cc([N+](=O)[O-])cc2c1-c1ccc([N+](=O)[O-])cc1C2=C(C#N)C#N	x	0	x	x	-31	1
O=C1NCCc2c1[nH]c1ccccc21	-2	0	2	-16	-1	2
Cc1nc2ccccn2c1C(=O)N=Nc1c(O)[nH]c2ccccc12	5	-1	0	0	1	1
CCN(CC)c1ccc(/C=N/NC(=S)NCc2ccco2)cc1	-5	0	0	67*	1	1
CC1CCCCN1CC(O)COCCC12CC3CC(CC(C3)C1)C2 (stereo not drawn)	-2	-1	-2	51	-1	0
O=S(=O)(c1cccc(F)c1)N1CCCN(c2ccc(C(F)(F)F)cn2)CC1	x	0	x	x	1	1
CCN1CC(=O)Nc2cc(S(=O)(=O)N3CCOCC3)ccc21	-3	3.7*	0	6	1	0
CC(=O)N(C)c1ccc(NC(=O)c2ccc([N+](=O)[O-])cc2Cl)cc1	-4	0	0	-19	1	0
CSc1ccccc1NC(=S)N/N=C/c1cccn1Cc1cccc(C)c1	-2	0	1	63*	-4	-1
O=c1ccccn1CCOc1ccccc1Cl	-15	1	0	-13	0	0
COc1ccccc1NS(=O)(=O)c1cc(NC(=O)c2ccncc2)ccc1N1CCCC1	5	0	0	24	-3	0
Cc1ccc2sc(N(CCCN(C)C)C(=O)c3ccc(Br)s3)nc2c1C	1	0	-2	87*	6	1
COC(=O)c1sc(S(=O)(=O)N2CCN(CCO)CC2)c(C(=O)OC)c1C	-4	0	1	-4	0	1
